Results published in PubChem BioAssay AID1159580 (chemical genetic matrix, 2015).
Values joined by “and” are separate entries in the source; they are usually repeats but may differ in a detail not shown here. Equal entries are not always repeated. Screen size: about 5,500 compounds; about 2,000 (36%) were called active. About 18% were inconclusive and are not listed. Rule as the data show it: active = normalized growth mostly below about 0.91 (no sharp cut-off); inconclusive = no clear call, values can overlap the other calls; inactive = mostly above about 0.92. The list shows a part of the results.

Test: chemical genetic growth profiling, strain panel (AID 1159580);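 also: tested at 20 µM; growth read once vehicle control cultures reached saturation at 30 °C; 1 = growth at the plate median or of vehicle wells; lower values mean less growth of the strain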
Conditions: S. cerevisiae deletion strains, growth OD

Measured: normalized growth

O=C1C(O)=C(O)C(=O)C(O)=C1O
inactive: locus YAL013W, strain DEP1, hits give low values 0.983 | locus YAL021C, strain ccr4, hits give low values 1 | locus YAL026C, strain drs2, hits give low values 1.02 | locus YAL030W, strain snc1, hits give low values 1 | locus YBL061C, strain skt5, hits give low values 1.03 | locus YBR009C, strain hhf1, hits give low values 0.992 | locus YBR021W, strain FUR4, hits give low values 1.01 | locus YBR023C, strain chs3, hits give low values 1.02 | locus YBR171W, strain sec66, hits give low values 1.02 | locus YBR229C, strain ROT2, hits give low values 0.964 | locus YBR231C, strain swc5, hits give low values 1.02 | locus YBR279W, strain paf1, hits give low values 1.01 | locus YCL011C, strain gbp2, hits give low values 0.991 | locus YCL016C, strain dcc1, hits give low values 1.02 | locus YCL029C, strain bik1, hits give low values 0.991 | locus YCL061C, strain MRC1, hits give low values 1.01 | locus YCL069W, strain vba3, hits give low values 1.03 | locus YCR088W, strain abp1, hits give low values 1.01 | locus YDL005C, strain med2, hits give low values 1.01 | locus YDL035C, strain GPR1, hits give low values 1 | locus YDL040C, strain nat1, hits give low values 0.997 | locus YDL074C, strain BRE1, hits give low values 0.968 | locus YDL101C, strain DUN1, hits give low values 0.965 | locus YDL134C, strain PPH21, hits give low values 0.983 | locus YDL185W, strain tfp1, hits give low values 0.959 | locus YDL192W, strain arf1, hits give low values 0.99 | locus YDR001C, strain nth1, hits give low values 1 | locus YDR069C, strain doa4, hits give low values 1.01 | locus YDR101C, strain arx1, hits give low values 1.01 | locus YDR137W, strain rgp1, hits give low values 0.984 | locus YDR150W, strain NUM1, hits give low values 0.968 | locus YDR159W, strain sac3, hits give low values 0.977 | locus YDR162C, strain NBP2, hits give low values 0.939 | locus YDR195W, strain ref2 0.999 | locus YDR297W, strain sur2, hits give low values 1.02 | locus YDR318W, strain mcm21, hits give low values 1.03 | locus YDR334W, strain swr1, hits give low values 1.01 | locus YDR335W, strain msn5, hits give low values 1.01 | locus YDR388W, hits give low values 0.991 | locus YDR392W, strain spt3, hits give low values 1.04 | locus YDR502C, strain sam2, hits give low values 0.996 | locus YEL003W, strain gim4, hits give low values 1.02 | locus YEL037C, strain rad23, hits give low values 0.998 | locus YEL061C, strain CIN8 (second series), hits give low values 1.01 | locus YEL061C, strain CIN8, hits give low values 0.987 | locus YER015W, strain faa2, hits give low values 1.01 | locus YER016W, strain bim1, hits give low values 1.01 | locus YER110C, hits give low values 0.986 | locus YER111C, strain swi4, hits give low values 0.991 | locus YER155C, strain BEM2 (second series), hits give low values 1.01 | locus YER155C, strain BEM2, hits give low values 1 | locus YER167W, strain BCK2, hits give low values 1.01 | locus YFR010W, strain ubp6, hits give low values 1 | locus YGL078C, strain dbp3, hits give low values 0.977 | locus YGL086W, strain mad1, hits give low values 1.02 | locus YGL167C, strain pmr1, hits give low values 1 | locus YGL173C, strain kem1, hits give low values 1.01 | locus YGL227W, strain vid30, hits give low values 1.01 | locus YGL240W, strain doc1, hits give low values 1.02 | locus YGL248W, strain PDE1, hits give low values 0.974 | locus YGL253W, strain hxk2, hits give low values 1 | locus YGR078C, strain PAC10, hits give low values 0.971 | locus YGR135W, strain pre9, hits give low values 0.968 | locus YGR229C, strain SMI1, hits give low values 0.969 | locus YGR252W, strain gcn5, hits give low values 1.04 | locus YHR013C, strain ard1, hits give low values 1.03 | locus YHR027C, strain rpn1, hits give low values 1.02 | locus YHR030C, strain SLT2, hits give low values 1 and 0.988 | locus YHR079C, strain IRE1 (second series), hits give low values 1 | locus YHR079C, strain IRE1, hits give low values 0.973 | locus YHR094C, strain hxt1, hits give low values 0.984 | locus YHR129C, strain ARP1, hits give low values 0.994 | locus YHR142W, strain chs7, hits give low values 1.02 | locus YHR200W, strain rpn10, hits give low values 1 | locus YIL066C, strain RNR3, hits give low values 0.977 | locus YIL073C, strain SPO22, hits give low values 1.07 | locus YIL125W, strain kgd1, hits give low values 0.967 | locus YIR030C, strain dcg1, hits give low values 0.993 | locus YJL092W, strain hpr5, hits give low values 1.01 | locus YJL095W, strain BCK1 (second series), hits give low values 1.02 | locus YJL095W, strain BCK1, hits give low values 0.991 and 0.993 | locus YJL115W, strain asf1, hits give low values 1 | locus YJL129C, strain trk1, hits give low values 1.03 | locus YJL134W, strain LCB3, hits give low values 0.995 | locus YJL154C, strain vps35, hits give low values 1.02 | locus YJL164C, strain tpk1, hits give low values 1 | locus YJL166W, strain qcr8, hits give low values 1.01 | locus YJL168C, strain set2, hits give low values 0.996 | locus YJL187C, strain SWE1 (second series), hits give low values 0.961 | locus YJL187C, strain SWE1, hits give low values 1.01 | locus YJR043C, strain POL32, hits give low values 1.03 | locus YJR066W, strain TOR1, hits give low values 0.941
